Assay outcomes: PubChem, several laboratories
Mtb bLac sens – beta-lactam sensitization of Mtb H37Rv, H37Rv; M. tuberculosis H37Rv growth with meropenem, percent inhibition; inhibition, % at 25 µM; hit rate 0.27% among 330,000; AID 434955, 2010; call rule not given here;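 also: growth measured after seven days incubation then overnight dye step; 0% = bacteria only wells and 100% = bacteria with antibiotic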
Vc quorum ag – inducers of Vibrio cholerae quorum light production without autoinducers, primary screen, BH1578 luxS cqsA deficient, single point; V. cholerae BH1578 lux reporter, luminescence, 6 h; activation, % at 18.7 µM; hit rate 0.16% among 350,000; AID 588436, 2011; in the data active = activation mostly above about 9.7%, no sharp cut-off
PfHsp40 yeast – rescue of yeast from PfHsp40 toxicity, primary screen, S. cerevisiae, ATP luminescence. S. cerevisiae expressing PfHsp40, growth rescue. growth rescue, % at 12.5 µM. hit rate 0.68% among 340,000. AID 504582, 2011; in the data active = growth rescue above about 28%, passing the limit was not always enough;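 also: yeast W303a lacking pdr1 and pdr3 grown in galactose medium; growth measured after three days at 30 °C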
RN4220 kill – growth inhibition of S. aureus RN4220, primary screen, OD600; hit rate 0.33% among 330,000; inhibition, % (test concentration not listed); 16 h; in the data active = inhibition above about 85%;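 also: plate controls were untreated cells for no effect and reference antibiotic for full effect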
Sa ugtP lethal – growth inhibition of ugtP-null S. aureus, primary screen, RN4220 ugtP deletion, OD600; 16 h; growth inhibition, % (no concentration beside the values); hit rate 0.54% among 330,000; AID 1259309, 2017; in the data active = growth inhibition above about 68%;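 also: plate controls were untreated wells for no effect and antibiotic for full effect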
The depositor's hits bear a star; i = inactive; ? = inconclusive; . = not tested or not shown; + = active, no number. Hits are enriched below; roughly 1.2% of the tested compounds scored in any of these assays.

SMILES	Mtb bLac sens	Vc quorum ag	PfHsp40 yeast	RN4220 kill	Sa ugtP lethal
COc1ccc(-c2cc(C3C4C=CCC[C@@]4(C)C(=O)N3Cc3ccccc3)ccc2F)cc1 (stereo partly specified)	.	.	.	-6.8	-37.7
CC1CN(C(C)CO)C(=O)Cc2cc(NC(=O)CCC(F)(F)F)ccc2OC1CN(C)C(=O)Nc1ccccc1 (stereo unspecified)	.	.	.	3.0	1.2
COc1ccc(-c2cc(-c3c(O)c(OC)c4occc4c3OC)[nH]n2)cc1OC	-8.5	i	31.5*	9.8	-7.5
CC(C)C[C@@H]1CN=C(N)N1C[C@@H]1CCCN1C[C@@H](C(C)C)N1C[C@@H](Cc2ccccc2)N(CCc2ccc(Cl)c(Cl)c2)C1=N	99.5	i	2.1	99.4*	99.8*
O=C(Nc1cccc(-c2csc(Nc3ccccc3)n2)c1)c1ccccc1	88.5	-0.6	73.0*	23.2	37.0
Cc1csc(-c2cnn(-c3ccccc3)c2NC(=O)c2ccc(C(F)(F)F)cc2)n1	50.1	i	46.4*	1.8	-13.1
O=C(NN=Cc1cccc(O)c1)c1cc(C2CC2)nc2ccccc12	.	.	.	0.0	2.4
CC(C)(C)CN1C(=O)C(=O)NCC1CCCCN (stereo unspecified)	.	.	.	1.3	1.8
Oc1ccccc1C1SC(c2ccccc2O)SC(c2ccccc2O)S1 (stereo unspecified)	.	-7.1	32.2*	99.9*	99.7*
Cc1c(N=Cc2cc(Br)cc(Br)c2O)cccc1C(=O)O	13.0	-0.4	58.9*	29.9	6.1
O=S1(=O)CCOCC(Cc2ccccc2)N1Cc1ccccc1F (stereo unspecified)	.	.	.	10.1	1.0
O=C(Nc1cc([N+](=O)[O-])ccc1Cl)C(Sc1ccccc1)c1ccccc1 (stereo unspecified)	1.9	-0.4	-1.1	-6.2	-14.8
Cc1ccc(N(CC(=O)NCc2cccs2)S(=O)(=O)c2cccs2)cc1	3.7	.	-0.9	-3.2	-5.8
O=C(CSc1ccc(-c2ccccn2)nn1)NCc1ccccc1	0.2	i	270.2*	2.6	1.7
COc1ccc2nc(N3CCC(C)CC3)c(C#N)cc2c1	10.6	1.1	0.6	3.9	88.8*
COc1cc(C2(c3ccc(O)c(OC)c3)C(=O)Nc3c(Br)cc(Br)cc32)ccc1O	7.3	-0.8	65.7*	-12.1	-16.1
CCCNC(=O)N1C2CCC1C(C(=O)OC)=C(c1ccc(Cl)c(C(F)(F)F)c1)C2 (stereo unspecified)	.	.	.	2.0	-3.7
CCCn1c(C(=O)OC)cc2c1ccn2-c1ccc(F)cc1	24.8	-5.0	2.1	15.0	96.8*
C#CCOCCOCCOCCNc1nc(N2CCN(C(=O)Cn3cc(CCCCN)nn3)CC2)nc(N2CCN(C(=O)C(C(C)C)n3cc(CCO)nn3)CC2)n1 (stereo unspecified)	.	.	.	9.2	10.2
CC(Sc1ccc(Cl)cc1)C(=O)NCC(c1ccco1)N1CCCCC1 (stereo unspecified)	-1.2	-1.3	34.5*	4.4	3.5
Cc1ccc(C(=O)CC(=O)c2ccccc2C)c(O)c1	?	-0.6	2.7	82.7	87.1*
COc1ccc(-c2c(-c3cc(OC)cc(OC)c3)sc3ccc(OC)cc23)cc1	4.9	i	-0.9	-8.5	92.1*
Cc1cccc(NC(=O)COC(=O)c2ccc([N+](=O)[O-])o2)c1C	69.9	-0.1	53.2*	10.3	-0.3
CCn1c(C)nc2cc(C(=O)NN=Cc3ccc(N4CCOCC4)cc3)ccc21	.	.	.	1.3	9.9
CN(C)S(=O)(=O)c1cccc(NC(=S)NN=CC(c2ccccc2)c2ccccc2)c1	.	.	.	4.5	56.5
SMILES	Mtb bLac sens	Vc quorum ag	PfHsp40 yeast	RN4220 kill	Sa ugtP lethal
Cc1ccc(CONC(=O)c2ccc([N+](=O)[O-])cc2)cc1	5.3	-1.6	38.0*	2.8	-1.1
CC[n+]1c(/C=C/c2cc([N+](=O)[O-])ccc2O)ccc2ccccc21	12.6	-0.2	-0.1	.	.
CC(C)CCN1C(N(C)C)=NCC1C (stereo unspecified)	.	.	.	6.5	5.4
CCCCCCCCC=CCCCCCCCC(=O)NCCO	.	.	.	-13.7	47.5
COc1cccc2sc(Nc3nc(-c4ccccn4)cs3)nc12	98.5	i	?	99.1*	98.8*
O=C(NC(Cc1ccccc1)C(=O)CCl)OCc1ccccc1 (stereo unspecified)	.	.	.	100.5*	99.8*
C#CCOCCOCCOCCNc1nc(N2CCN(C(=O)C(CCCCN)n3cc(C(N)CO)nn3)CC2)nc(N2CCN(C(=O)C(Cc3cc4ccccc4[nH]3)n3cc(C(N)CC(C)C)nn3)CC2)n1 (stereo unspecified)	.	.	.	-0.4	3.0
O=C(Nc1ccccc1N1CCOCC1)c1cc2c(s1)CCCCC2	17.2	-0.2	73.2*	7.5	-4.0
COc1ccc(C(=O)c2ccc(Cl)cc2)c2ccccc12	-8.8	0.9	-1.5	-5.2	95.5*
O=C(CSc1cccc[n+]1[O-])Nc1ccccc1Oc1ccccc1	100.1	-0.2	89.9*	13.4	0.2
CCCCN(C)S(=O)(=O)c1cc2c(cc1Br)CCN2C(=O)C1CC1	.	-1.6	123.5*	10.2	-6.8
CC(=O)C(CN1CCCCC1)=NO	.	.	.	2.4	1.2
N#C/C(=C(/O)COC(=O)Cc1c[nH]c2ccccc12)c1nc2ccccc2[nH]1	15.9	.	80.1*	.	.
O=C(CSc1nc2ccccc2s1)N1c2ccccc2Sc2ccc(Cl)cc21	21.0	-0.4	2.0	-3.2	15.0
Cc1onc(-c2ccccc2)c1C(=O)NC(=S)NNC(=O)c1ccc(O)cc1O	?	-0.6	247.8*	47.1	-22.1
Cc1nn(-c2ccccc2)c(C)c1C=NNC(=O)c1ccc(F)cc1	.	.	.	-0.2	3.8
CC(C)C(CN1CCCC1CN1C(N)=NCC1Cc1ccccc1)N1CC(Cc2ccccc2)N(CCc2ccc(Cl)c(Cl)c2)C1=N (stereo unspecified)	.	.	.	100.8*	100.4*
COC(=O)c1ccc2c(=O)n(-c3ccccc3F)c(=S)[nH]c2c1	-5.7	-0.4	-0.5	88.1	+
CC(=O)N(C1=C(Cl)C(=O)c2ccccc2C1=O)C1CCCCC1	27.2	1.2	146.7*	16.9	20.8
COc1ccc(C2C(C(C)=O)=C(C)N=c3sc(=Cc4ccco4)c(=O)n32)c(OC)c1 (stereo unspecified)	.	.	.	1.1	-8.8
Cc1noc(C)c1C=NNc1ccccn1	.	.	.	1.5	-9.0
CCCn1nc(NC(=O)c2cccs2)c2cc3cc(C)ccc3nc21	19.4	i	47.7*	.	.
CCOC(=O)C(CC)/C(C)=N\NC(=O)c1ccccc1O (stereo unspecified)	2.8	i	109.7*	.	.
Cc1ccc(NC(=O)c2ccc(C)cc2)cc1	0.1	i	-0.1	3.8	0.9
CCCCc1ccc(-n2c(Cc3cccs3)n[nH]c2=S)cc1	-0.3	i	304.9*	7.6	34.6
COc1ccccc1CNn1c(-c2cccc(C)c2)nc2ccccc2c1=O	-0.4	10.0	42.2*	2.9	-10.7
